A selection: hits, their analogues and other compounds. The true share with any hit is near 2.4%.
Pol eta inh-1: inhibitors of human DNA polymerase eta | Q9Y253 | recombinant Pol eta, fluorescent DNA replication assay | Potency, µM (highest dose often 114 µM), usual class: inhibitors | hit rate 1.2% among 390,000
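Fluorescent replication assay: 50 nM final substrate added after a 15 min room-temperature compound preincubation with 10 nM enzyme. Signal taken at 0 min and again at 10 min.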
Pol kappa inh-1: DNA polymerase kappa (human) inhibition; purified Pol kappa, fluorescent DNA synthesis assay, 10 min; Potency, µM (series often up to 107 µM), usual class: inhibitors; hit rate 0.53% among 400,000
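Inhibition of 10 nM Pol kappa is measured by a fluorescent read-out at 0 and 10 min following addition of 50 nM substrate (final), with a 15-min room-temperature compound preincubation.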
POLB inh: inhibitors of human DNA polymerase beta. Pol beta primer extension/strand displacement, fluorescence kinetic. Potency, µM (top dose mostly 114 µM), usual class: inhibitors. hit rate 1.3% among 340,000. P06746
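Preincubation: enzyme (10 nM) with compound, 15 min, RT. Reaction: substrate added to 50 nM final. Reads: 0 and 10 min. Analysis: normalized, Hill fit.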
TDP1 block: blocks human tyrosyl-DNA phosphodiesterase 1 | recombinant TDP1, AlphaScreen DNA substrate cleavage | Potency, µM (doses to about 130 µM), usual class: inhibitors | hit rate 0.28% among 350,000; further: nearly all actives have a fitted effect of over 40% in size
Target sequence (Q9NUW8 whole entry, looked up): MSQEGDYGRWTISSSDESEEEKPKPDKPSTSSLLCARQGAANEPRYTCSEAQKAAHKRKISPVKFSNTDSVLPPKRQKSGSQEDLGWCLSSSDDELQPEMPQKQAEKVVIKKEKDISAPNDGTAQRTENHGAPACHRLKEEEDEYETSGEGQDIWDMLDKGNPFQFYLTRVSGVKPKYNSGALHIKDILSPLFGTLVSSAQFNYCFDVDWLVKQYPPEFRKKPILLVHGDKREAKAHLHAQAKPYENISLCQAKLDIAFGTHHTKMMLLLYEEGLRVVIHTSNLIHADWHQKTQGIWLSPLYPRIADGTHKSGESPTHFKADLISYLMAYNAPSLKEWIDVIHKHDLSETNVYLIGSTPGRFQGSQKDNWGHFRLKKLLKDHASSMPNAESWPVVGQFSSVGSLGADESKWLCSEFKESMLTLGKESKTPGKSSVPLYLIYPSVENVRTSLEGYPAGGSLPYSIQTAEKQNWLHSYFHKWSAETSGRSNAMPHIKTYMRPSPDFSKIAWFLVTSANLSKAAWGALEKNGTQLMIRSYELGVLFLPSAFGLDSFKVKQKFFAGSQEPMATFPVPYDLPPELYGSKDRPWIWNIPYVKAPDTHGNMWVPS
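Steps: enzyme plus compound, 15 min RT; add biotin/phosphotyrosine-FITC oligonucleotide (15 nM final), react 5 min; add donor/acceptor beads (10 ug/ml final), 10 min; read AlphaScreen. Tdp1 at 1 nM final.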
Pol iota inh: inhibitors of human DNA polymerase iota | Pol iota fluorescent replication assay, 10 min | Potency, µM (top dose mostly 115 µM), actives largely listed as inhibitors | hit rate 1% among 390,000 | AID 588590
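Pol iota at 10 nM preincubated 15 min with compounds at room temperature; reaction started with fluorescent substrate, 50 nM final. Fluorescence read kinetically at 0 and 10 min; buffer-only wells as negative control.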
TbPGK inh: validation of Trypanosoma brucei phosphoglycerate kinase inhibitors; shares compounds with Pol kappa inh-1; TbPGK coupled GAPDH assay, Kinase-Glo luminescence; Potency, µM (highest dose often 57.5 µM), usual class: inhibitors; hit rate 79% among 500; further: nearly all actives have a fitted effect of over 65% in size
Pol iota confirm: Human Pol iota inhibitor confirmatory assay. Pol iota primer extension, TAMRA/BHQ fluorescence. shares compounds with Pol kappa inh-1. Potency, µM, most hits filed as inhibitors. hit rate 77% among 1,500
Pol kappa inh-2: Pol kappa (human) inhibition, cherry-pick confirmation. AID 720501. purified Pol-kappa, fluorescent strand-displacement substrate. hit rate 76% among 920. Potency, µM, usual class: inhibitors. shares compounds with Pol eta inh-1
Pol eta inh-2: Pol eta (human) inhibition, cherry-pick confirmation; shares compounds with Pol eta inh-1; Potency, µM, usual class: inhibitors; hit rate 64% among 2,600; AID 720502; Pol eta primer extension, TAMRA/BHQ fluorescence, 10 min
Large screens that a line does not name were inactive (follow-up assays come after a bar, where shown). The call rests on the fitted dose curve; in most records, active means well fitted curve in the direction sought with a large enough effect; inconclusive means small, poorly fitted or top-dose-only effect, or another doubt; inactive means no such curve, though single readings can be large; an effect the other way counts as inactive or inconclusive.

Cc1[nH][nH]c(=O)c1C(c1ccc(-c2cccc(C(=O)O)c2)o1)c1c(C)[nH][nH]c1=O	Pol eta inh-1 13µM, Pol kappa inh-1 89µM, POLB inh 20µM, TDP1 block 8.9µM, Pol iota inh 2.2µM | Pol iota confirm 67 | Pol eta inh-2 30
O=C(O)c1ccc(NC2=C/C(=N/S(=O)(=O)c3cccs3)c3ccccc3C2=O)cc1	Pol eta inh-1 8.9µM (no result: Pol kappa inh-1, POLB inh, TDP1 block, Pol iota inh) | Pol iota confirm 30 | Pol eta inh-2 21
CCCCN(C)C1=CC2=CC(=C(C#N)C#N)CCC2CC1 (stereo not drawn)	Pol eta inh-1 inconclusive, Pol iota inh inconclusive | Pol iota confirm 75 | Pol kappa inh-2 inconclusive | Pol eta inh-2 76
COc1ccc(NC(=O)C2=C(C)Nc3nc(SCc4ccccc4C)nn3C2c2cc(OC)c(O)c(OC)c2)cc1 (stereo not drawn)	Pol eta inh-1 inconclusive, POLB inh 8.9µM, Pol iota inh 28µM | Pol iota confirm inconclusive | Pol kappa inh-2 inconclusive
C=CCn1c(C)cc(C(=O)Cn2ncc(Cl)c(Cl)c2=O)c1C	Pol eta inh-1 28µM, Pol kappa inh-1 inconclusive, POLB inh 11µM, Pol iota inh 20µM | Pol iota confirm inconclusive | Pol eta inh-2 76
COc1ccc(C2Nc3ccccc3C(=O)N2Cc2cccc(-c3ccccc3)c2)cc1COc1ccc(NC(C)=O)cc1 (stereo not drawn)	none (no result: Pol eta inh-1, Pol kappa inh-1, POLB inh, Pol iota inh)
C[C@@H](C(=O)Nc1ccc2ccccc2c1)[C@H]1C[C@]1(C)[C@H](N)c1ccccc1	none (no result: Pol eta inh-1, POLB inh)
C=CC(=O)N1C/C(=C/c2ccc(F)cc2)C(=O)/C(=C\c2ccc(F)cc2)C1	Pol eta inh-1 10µM, Pol kappa inh-1 79µM, Pol iota inh 11µM (no result: POLB inh, TDP1 block) | TbPGK inh 5.8µM | Pol iota confirm 60 | Pol eta inh-2 76
Cc1ccc(Sc2ccccc2CN(C)C)c(N)c1	none (no result: Pol eta inh-1, POLB inh, Pol iota inh)
CC(C)(C)C1CCc2oc3ccc(NS(=O)(=O)c4cc(Cl)ccc4Cl)cc3c2C1 (stereo not drawn)	none
Cc1ccc(S(=O)(=O)N(CC(O)Cn2c3ccccc3c3ccccc32)c2cccc(C(=O)NCCO)c2)cc1 (stereo not drawn)	Pol iota inh inconclusive (no result: TDP1 block)
Cc1cccc(N2CCN(C(=O)Cc3c(C(=O)O)c(C)cn3C)CC2C)c1 (stereo not drawn)	Pol iota inh inconclusive
O=C(CCO)c1ccc(O)cc1	Pol eta inh-1 3.55µM, Pol kappa inh-1 8.91µM, POLB inh inconclusive, TDP1 block inconclusive, Pol iota inh 5.01µM | TbPGK inh 1.63µM
CC1=NN(c2cccc(C(=O)O)c2)C(=O)/C1=C\C=C\c1ccco1	Pol kappa inh-1 7.08µM, POLB inh 0.562µM, Pol iota inh 1.26µM | TbPGK inh 2.91µM | Pol iota confirm 2.38 | Pol eta inh-2 1.51
Cc1ccc(C2=NC(=O)/C(=C/c3cc(O)c(O)c(Br)c3)S2)cc1	Pol eta inh-1 0.79µM, Pol kappa inh-1 1.8µM, POLB inh 1.6µM, Pol iota inh 1.3µM | Pol iota confirm 17 | Pol kappa inh-2 5.3 | Pol eta inh-2 3.8
Cc1ccc(O)c(-c2cc(C(=O)Nc3ccc(S(=O)(=O)N4CC(C)OC(C)C4)cc3)[nH]n2)c1 (stereo not drawn)	none
NC(=O)Cn1c(=O)n(Cc2ccco2)c(=O)c2c3c(sc21)CCCCC3	Pol eta inh-1 40µM, Pol kappa inh-1 25µM, POLB inh 10µM, Pol iota inh inconclusive (no result: TDP1 block) | Pol iota confirm inconclusive | Pol eta inh-2 inconclusive
Cc1cc(C(F)F)n2nc(C(=O)Nc3cccc(Cl)c3C)nc2n1	none
CCCN1C(=O)c2ccccc2NC1c1ccc(OC)c(COc2cccc(C)c2C)c1 (stereo not drawn)	none (no result: Pol eta inh-1, POLB inh)
CCCCOC(=O)c1ccc(NC(=O)/C(C#N)=C/c2ccc(C)o2)cc1	Pol iota inh inconclusive
Cc1cc(C)n2nc(-c3cccnc3)nc2n1	none
N#C/C(=C\c1ccc(OCc2ccc(F)cc2)cc1)C(=O)Nc1cccc(C(=O)O)c1	Pol eta inh-1 40µM, Pol kappa inh-1 inconclusive, POLB inh inconclusive, TDP1 block 45µM, Pol iota inh inconclusive | Pol iota confirm inconclusive | Pol kappa inh-2 42 | Pol eta inh-2 inconclusive
COCCN=c1scc(-c2ccco2)n1/N=C/c1ccc(O)c(O)c1O	Pol eta inh-1 4.5µM, POLB inh 2.8µM, Pol iota inh 2µM | Pol iota confirm 11 | Pol eta inh-2 9.5
O=C(NC1CC1)C1CCN(S(=O)(=O)c2cc([N+](=O)[O-])ccc2Cl)CC1	Pol eta inh-1 13µM, Pol kappa inh-1 50µM, TDP1 block inconclusive, Pol iota inh 10µM (no result: POLB inh) | Pol iota confirm 30 | Pol kappa inh-2 19 | Pol eta inh-2 inconclusive
COc1ccccc1NCCC(=O)OCC(=O)NCc1ccco1	Pol eta inh-1 5.6µM, Pol kappa inh-1 79µM, POLB inh 18µM, Pol iota inh 6.3µM (no result: TDP1 block) | Pol iota confirm inconclusive
O=C1NC(=O)/C(=C/c2ccc(-c3cccc([N+](=O)[O-])c3)o2)S1	Pol eta inh-1 22.4µM, Pol iota inh inconclusive (no result: TDP1 block) | TbPGK inh 18.3µM | Pol eta inh-2 inconclusive
Cc1nc(-c2ccc(Cl)cc2)sc1CCNC(=O)c1ccco1	none
CCCSC1=N/C(=C\C=C\c2ccco2)C(=O)S1	Pol eta inh-1 7.1µM, Pol kappa inh-1 22µM, POLB inh 5.6µM, Pol iota inh 10µM (no result: TDP1 block) | Pol iota confirm inconclusive | Pol eta inh-2 60
CN(C)c1ncc(C2=C(Cl)C(=O)C(N3CCCC3)=C(Cl)C2=O)s1	Pol eta inh-1 20µM, Pol kappa inh-1 28µM, Pol iota inh 7.9µM (no result: POLB inh, TDP1 block) | Pol iota confirm 38 | Pol eta inh-2 34
O=C(O)c1cc(N/N=C/C=C/c2ccccc2)ccc1Cl	POLB inh inconclusive
O=C(CCc1ccc(O)c(O)c1)N/N=C/c1cc2c(cc1[N+](=O)[O-])OCO2	Pol eta inh-1 17.8µM, Pol kappa inh-1 25.1µM, POLB inh 25.1µM, Pol iota inh 31.6µM | Pol iota confirm inconclusive | Pol eta inh-2 30.1
Cc1cccc(Nc2nc(C#N)nc(NC3CCCC3)n2)c1	none (no result: Pol eta inh-1, Pol kappa inh-1, POLB inh, Pol iota inh)
Nc1sc2c(c1C(=O)c1ccc(Cl)cc1)CCCC2	none (no result: Pol eta inh-1, POLB inh, Pol iota inh)
COC(=O)c1ccc(C=O)cc1	none (no result: Pol eta inh-1, Pol kappa inh-1, POLB inh, Pol iota inh)

Screening data: PubChem, National Center for Advancing Translational Sciences (NCATS)
